Bioassay records (PubChem)
BAZ2B block – inhibitors of human BAZ2B bromodomain | Q9UIF8 | 4.4% of 360,000 active | AlphaScreen BAZ2B-H3K14Ac peptide displacement | Potency, µM (titrated, usually from 114 µM), for inactives: at the top dose activity change, negative = inhibition, most hits filed as inhibitors; further: on the % scale 0 is the no-effect control and ±100 the full control effect; nearly all actives have a fitted effect of over 60% in size
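Complex of BAZ2B and biotin-H3K14Ac (50 nM apiece) forms over 30 min at RT, then faces library compounds up to 110 uM for another 30 min; AlphaScreen beads added, 20 min dark incubation, luminescence read.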
JMJD2A Tudor inh – JMJD2A Tudor domain (human) inhibition | O75164 | AlphaScreen JMJD2A-Tudor / H3K4me3 peptide binding | Potency, µM (series often up to 114 µM), for inactives: at the top dose activity change, negative = inhibition, most hits filed as inhibitors | 4.4% of 390,000 active; further: on the % scale 0 is the no-effect control and ±100 the full control effect; nearly all actives have a fitted effect of over 50% in size
HP1b chromo inh – blocks HP1-beta chromodomain binding to methylated histone tails; AlphaScreen HP1-beta / biotin-H3K9me3 peptide binding; AID 540317; P83916; 0.56% of 390,000 active; Potency, µM (highest dose often 114 µM), without a hit: at the top dose activity change, negative = inhibition, hits mostly inhibitors; further: nearly all actives have a fitted effect of over 70% in size
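Compound inhibition of the preformed complex between 50 nM HP1-beta and 50 nM biotinylated H3K9me3 peptide was read by AlphaScreen. Buffer was PBS pH 7.4 with 0.01% Tween-20. Incubations ran 30 min at room temperature, with 10 ug/mL donor/acceptor beads.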
G9a inh – blocks human histone lysine methyltransferase G9a. Potency, µM (doses to about 102 µM), for inactives: at the highest dose activity, negative = inhibition, usual class: inhibitors. G9a H3K9 monomethylation, AlphaScreen, 2 h. 8.8% of 350,000 active. Q96KQ7. AID 504332; further: on the % scale 0 is the no-effect control and ±100 the full control effect; nearly all actives have a fitted effect of over 75% in size
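Methyltransferase reactions run at room temperature for 2 h (20 nM enzyme, 500 nM biotin-H3K9 peptide, 20 uM SAM) after a 15 min compound preincubation; product detected by AlphaScreen beads and anti-H3K9me1 antibody.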
Sfp inh – blocks B. subtilis Sfp PPTase activity; Biochemical Sfp PPTase activity, qHTS; Potency, µM, for the others: largest response in the series, negative = inhibition, most hits filed as inhibitors; 3.5% of 310,000 active;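 further: the enzyme is Sfp with the accession as filed and its product quenches rhodamine fluorescence; 0% = enzyme reaction without inhibitor and -100% = no enzyme wells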
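After 15 min at room temperature with compound, 15 nM Sfp received 5 uM rhodamine-CoA plus 12.5 uM BHQ-2-ybbR (50 mM Hepes pH 7.6, 10 mM MgCl2). Rate came from the fluorescence difference over 30 min, ex 525/em 598 nm.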
* marks the source's active call; other numbers are inactive results; ? = inconclusive; · = not tested or not shown; ! = not confirmed by another sample; [ ] = remark or other dose. Hits are enriched below; roughly 12% of the tested compounds scored in any of these assays. The call rests on the fitted dose curve; in most records, active means well fitted curve in the direction sought with a large enough effect; inconclusive means small, poorly fitted or top-dose-only effect, or another doubt; inactive means no such curve, though single readings can be large; an effect the other way counts as inactive or inconclusive. Potency means the concentration at half of the fitted maximal effect.

SMILES	BAZ2B block	JMJD2A Tudor inh	HP1b chromo inh	G9a inh	Sfp inh
CCOc1ccc(C(C(=O)NCC2CCCO2)N(Cc2ccccc2)C(=O)c2snc(C(N)=O)c2N)cc1 (centres undefined)	-6%	-15%	21%	3%	15%
CCN(CC)C(=O)c1[nH]cnc1C(=O)N[C@@H](C)c1ccccc1	?	-18%	28%	-3%[0.501 µM]	·
COc1ccccc1OCCOCCOc1ccc(C)cc1[N+](=O)[O-]	5%	-19%	29%	3%[59 µM]	0%
CCOC(=O)c1sc(=S)n(-c2ccc(Cl)cc2)c1C	-25%	-15%	8%	?	10%
Cc1sc2nc3ccc(N4CCCCC4)nn3c(=O)c2c1C	8%	3%	9%	32µM*	-16%
CC(C)COC(=O)c1ccc2c(c1O)C(=O)c1ccccc1C2=O	10µM*	7.9µM*	?	?	-28%
CC(C)Cc1ccc(C(C)/C=C2/CCC(CN3CCCCC3)C2=O)cc1 (centres undefined)	·	?	30%	·	·
COCCCOc1cc(NCc2ccccc2)c2ncn(C(C)C)c2c1	·	56µM*	-34%	·	·
CCO/C(C)=C1\N=C(c2ccc(Cl)cc2)OC1=O	-6%[57.1 µM]	-19%	34%	45µM*	22%
COc1ccc(/C=C2\SC(=S)N(N3CCOCC3)C2=O)c(OC)c1	24%	?	?	46%[59 µM]	-13%
CCOP(=O)(O)c1ccccc1OCCOCCOc1ccccc1P(=O)(O)OCC	?	?	27%	56µM*	17%
Cc1cc2c(s1)c1cnn(Cc3ccc(-n4cncn4)cc3)c(=O)c1n2C	·	-23%	·	·	·
C(=N\n1cnnc1)/c1ccc(OCc2ccccc2)cc1	·	-2%	43%	2%[59 µM]	4%
O=C(O)CCCCCN1C(=O)/C(=C/c2cn(-c3ccccc3)nc2-c2cccs2)SC1=S	·	32µM*	?	·	·
CC(C)(C)OC(=O)N1Cc2ccccc2C[C@H]1C(=O)O	?	-4%[11.4 µM]	2%	56µM*	10%
CCC(CO)Oc1cc(NCc2cccc(O)c2)c2ncn(C(C)C)c2c1 (centres undefined)	·	-26%	10%	·	·
O=C(CC1C(=O)NCCN1Cc1cccc(Oc2ccccc2)c1)NCCn1cccn1 (centres undefined)	-4%	-20%	23%	-1%	-8%
COc1cccc(C2=Nn3c(nnc3-c3cccc(OC)c3)SC2)c1	·	-8%	·	·	11%
Cc1cccc(NC(c2ccc(O)cc2)c2ccc3ccc(C)nc3c2O)n1 (centres undefined)	?	45µM*	?	4.5µM*	?
Cc1cccc(-n2c(C)cc(/C=N\NC(=O)c3ccco3)c2C)c1	?	-30%	-9%	45µM*	7%
Cc1ccccc1C=O	-3%	-1%	46%	-5%[0.501 µM]	·
NS(=O)(=O)Nc1ccccc1Br	·	-12%	15%	·	7%
CCOC(=O)C1=NNC(C(=O)c2ccc(C)cc2)C1c1ccc(C)cc1 (centres undefined)	-3%	-19%[57.1 µM]	-12%	79µM*	?
Cc1ccccc1C1C(C#N)=C2N=C(N)c3c(sc4c3CCCCC4)N2C2=C1C(=O)CCC2 (centres undefined)	45µM*	-23%[57.1 µM]	16%	?	50µM*
CCc1ccc(/C=C2/C(=O)N(C)C(=S)N2CC(=O)OC)s1	-22%	-20%	21%	35µM*	-19%
SMILES	BAZ2B block	JMJD2A Tudor inh	HP1b chromo inh	G9a inh	Sfp inh
CC(C)(C)C1CCc2onc(C(=O)Nc3ccc(F)cc3F)c2C1 (centres undefined)	7%	2%	64%	19%[59 µM]	-2%
COc1ccc(CN2CCN(C(=O)c3cccnc3)CC2)cc1Br	35µM*	3.2µM*	?	18µM*	79µM*
O=c1[nH]cnc2c1c(-c1ccccc1)cn2-c1ccc(Br)cc1	1%	-4%	2%	5%[59 µM]	-4%
CCOC(=O)CNC(=O)Nc1cc(C(=O)NCc2ccccc2OC)ccc1N1CCCC1	-3%	-5%	29%	-2%[12.7 µM]	·
O=C(O)/C(=C\c1ccc(Cl)c([N+](=O)[O-])c1)c1ccc(S(=O)(=O)N2CCCCC2)s1	?	?	-2%	45µM*	45µM*
Cc1ccc(C)c(CN2C(=O)c3ccccc3S(=O)(=O)c3ccc(C(=O)N4CCN(Cc5ccccc5)CC4)cc32)c1	?	-34%	13%	?	·
COc1ccc(C(=O)NC(=S)Nc2ccc(N3CCOCC3)cc2)cc1Cl	22µM*	25µM*	?	25µM*	-5%
CCOc1ccc(/C=N/n2c(C3CCCCC3)n[nH]c2=S)cc1	0%	?	9%	28µM*	?
CCn1cnc2cc(NCc3nc4ccccc4n3Cc3ccccc3)ccc21	40µM*	45µM*	-6%	?	14%
CN(Cc1cccc(Cl)c1)C(=O)C1CCN(C(=O)Nc2ccccc2)CC1	10%	-10%	?	-31%	·
COc1ccc(S(=O)(=O)NCCc2cn3nc(C)c(C)nc3n2)cc1F	-4%[57.1 µM]	-12%	32%	13%	-6%
CCOc1ccc(-c2c(=O)n(O)c3ccccc3[n+]2[O-])cc1	56µM*	79µM*	4%	10%[2.33 µM]	-22%
O=[N+]([O-])c1ccc(N2CCN(c3ccccc3F)CC2)nc1	-10%	3%	16%	-17%	4%
Cc1cc(NC(=O)CSc2nc3ccsc3c(=O)n2Cc2ccccn2)n[nH]1	79µM*	-36%	18%	102%[59 µM]	13%
CCN(CC)S(=O)(=O)c1ccc(C(=O)N2CCN(c3ncccn3)CC2)cc1	-2%	-8%	10%	?	12%
COc1ccc(C)cc1NC(=O)C1CCN(C(=O)c2ccco2)CC1	-6%	-15%	2%	9%	22%
CC(=O)c1cc(CN2CCN(CC=C(C)C)C(CCO)C2)cs1 (centres undefined)	8%	-10%	40%	·	20%
Cc1c(C)n(CC(O)CNc2ccccc2)c2ccccc12 (centres undefined)	25µM*	25µM*	?	13µM*	-27%
O=C(NCCN1CCN(c2cccc(Cl)c2)CC1)c1ccc(CSc2nc3ccncc3[nH]2)cc1	?	45µM*	-17%	50µM*	5%
Cc1[nH]c2ccccc2c1N=Nc1ccc(F)cc1	32µM*	89µM*	?	40µM*	20%
COCCCN1C(=O)C(=O)/C(=C(/O)c2ccc(OC(C)C)cc2)C1c1cccnc1 (centres undefined)	?	?	27%	?	15%
Cc1cc(Nc2cccc(F)c2)nc(NCc2ccccc2)n1	-12%	-23%	13%	5%[59 µM]	56µM*
Cc1cc(C)n(/N=C/c2ccco2)c(=O)c1C#N	-29%	3%	13%	6%	-9%
COc1cccc(/C=C/C(=C2\C(=O)N(c3ccccc3)N=C2C)c2ccc(Br)cc2)c1OC	·	?	40µM*	·	·
COc1ccc(-c2nc3cccc(OC)c3c(=O)n2Cc2ccccc2)cc1COc1ccc(NC(C)=O)cc1	·	50µM*	·	·	·
CCCCNc1c(-c2ccc(OC)c(SC3CCCCC3)c2)nc2cc(C)ccn12	?	56µM*	-15%	14%[2.33 µM]	·
O=C(CC1Nc2ccccc2NC1=O)NCCCN1CCCCCC1 (centres undefined)	-29%	32µM*	14%	-15%[59 µM]	2%
Cc1cc(=O)oc2c(C)c3occc3cc12	2%	-3%	27%	·	7%
Cc1cccc(NC(=O)/C(C#N)=C\c2cn(CC(=O)O)c3ccccc23)c1	?	-7%	31%	40µM*	10%
